High-throughput results (PubChem)
Most compounds without a hit are left out; they make up all but 1.4% or so of the library.
RecA intein inh – Mtb RecA intein splicing inhibition. cell-free RecA intein splicing, fluorescence. inhibition, % (test concentration not listed). actives 0.75% (n = 290,000). AID 2221; in the data active means inhibition above about 30%;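 further: 0% = vehicle wells and 100% = reference inhibitor control wells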
BJeLR viability – kills HRASV12-expressing BJeLR cells. AID 1554. BJeLR (HRASV12) viability, CellTiter-Glo ATP luminescence, 48 h. actives 0.17% (n = 300,000). inhibition, % (test concentration not listed); in the data active means inhibition above about 50%
PrP 5UTR inh – suppresses PrP 5' UTR mRNA reporter expression. cell-based PrP 5' UTR mRNA reporter, plate reader. inhibition, % (concentration not given with the values). actives 0.35% (n = 340,000). AID 488862; in the data active means inhibition above about 52%; further: 0 = median of the neutral control wells
Mtb hypoxia inh – reduces hypoxia-regulated biosensor signal in M. tuberculosis | AID 1159583 | M. tuberculosis hypoxia-regulated fluorescent reporter, fluorescence | fluorescence inhibition, % (test concentration not listed) | actives 0.1% (n = 300,000); in the data active means fluorescence inhibition mostly above about 23%, no sharp cut-off; inactive means mostly below about 17%
PrPC surface inh – reduces human prion protein on the cell surface; P04156; cell surface PrPC, TR-FRET read-out; inhibition, % at 13.8 µM; actives 0.43% (n = 370,000); AID 720596; in the data active means inhibition above about 24%; further: 0% = median of the test wells and 100% = reference compound wells
SARS 3CLpro inh – SARS-CoV 3CLpro protease inhibition; P0C6X7; recombinant SARS-CoV 3CLpro, quenched FRET peptide cleavage; inhibition, % at 6 µM; actives 0.14% (n = 290,000); AID 1706; in the data active means inhibition above about 12%
GFP chromo cs – counter-screen: blocks GFP chromophore formation; shares compounds with RecA intein inh; actives 83% (n = 2,100); cell-free GFP chromophore formation, fluorescence; EC50, µM; call rule not given here
An asterisk follows results filed as active; / = no result shown.

SMILES	RecA intein inh	BJeLR viability	PrP 5UTR inh	Mtb hypoxia inh	PrPC surface inh	SARS 3CLpro inh	GFP chromo cs
O=C(NC1(O)C(=O)c2ccccc2C1=O)c1ccccc1	50*	-11	-29	/	4	3	16*
Cc1ccc(CNC(=O)Cc2ccc(-c3ccccc3)cc2)cc1	0	-5	-58	4	3	5	/
CCOC(=O)c1[nH]c(C)c(C(O)=C2C(=O)C(=O)N(CCN(C)C)C2c2ccncc2)c1C (stereo not given)	/	/	/	1	/	/	/
COc1ccc(-n2c(-c3ccc(Br)cc3)c[n+]3c2CCc2ccccc2-3)cc1	3	7	-15	/	15	-4	/
CCCCCc1cc(=O)oc2c(C(CCN3CCCC(C)C3)c3ccc(OC)cc3)c(OC)cc(OC)c12 (stereo not given)	37*	10	-7	/	-5	/	18*
O=[N+]([O-])c1c(Nc2ccccc2O)cc(Cl)c2nonc12	96*	3	-23	13	-21	4	1.5*
CC(=O)Nc1ccc(S(=O)(=O)NC2=C(N3CCN(c4ccc(F)cc4)CC3)C(=O)c3ccccc3C2=O)cc1	45*	19	-35	5	-47	3	26*
CCS(=O)(=O)c1ncc(Cl)c(C(=O)Nc2ccccc2OC)n1	5	16	-13	/	-3	6	/
O=C(Nc1ccccc1)C1=CC(c2ccc(C(F)(F)F)cc2)CC(OCCCCO)O1 (stereo not given)	/	/	/	13	/	/	/
CC1=NN(c2ccccc2)C(=O)C1=C(C)C	55*	0	-25	7	-3	2	8.5*
O=C(O)c1ccccc1C=NNc1ccc(S(=O)(=O)N2CCCC2)cc1[N+](=O)[O-]	/	/	/	18	/	/	/
Nc1ncnc2c1ncn2C1CC(O)C(COP(=O)(O)O)O1 (stereo not given)	/	/	/	-1	/	/	/
Cc1ccc(-c2csc(NC(=O)c3cccc([N+](=O)[O-])c3C(=O)O)n2)cc1	-5	-1	-21	-2	-3	10	/
COc1ccccc1NS(=O)(=O)c1cccc(NC(=O)Nc2ccccc2)c1	1	2	-14	10	20	9	/
Cc1cc(C(=O)c2ccc(C(C)(C)C)cc2)c(NC(=O)CCl)s1	67*	-6	6	21	-2	1	34*
CC(C)Cc1ccc(-c2cc(=O)[nH][nH]2)cc1	92*	4	-37	7	6	4	2.6*
O=[N+]([O-])c1ccc(Oc2ccc(S(=O)(=O)Nc3ccccc3)cc2)cc1	-5	-5	-20	16	/	11	/
O=C(CNC(=O)c1ccccc1)N/N=C/c1ccc([N+](=O)[O-])o1	58*	-1	-21	/	-50	-1	>38
O=C1/C(=N\S(=O)(=O)c2cccs2)C([n+]2ccccc2)=C([O-])c2ccccc21	41*	9	-10	-4	-35	4	17*
O=C(CN1CCN(Cc2ccccc2)CC1)NN=Cc1c[nH]c2ccccc12	/	/	/	-2	/	/	/
CCOC(=O)C1=C(C)OC(N)=C(C#N)C1c1ccsc1 (stereo not given)	-3	7	1	4	/	3	/
COCC(C)NC(=O)CCS(=O)(=O)c1nc(-c2ccc(OC)cc2)cc(C(F)(F)F)n1 (stereo not given)	33*	1	-1	13	9	-2	35*
Cc1cccc(CS(=O)(=O)c2ncc(Cl)c(C(=O)NCc3ccc4c(c3)OCO4)n2)c1	51*	11	-7	-2	-3	5	11*
Cc1ccc(S(=O)(=O)N2CCN(CC(O)c3ccccc3)CC2)cc1 (stereo not given)	1	-1	-7	-1	8	3	/
O=C(NC1C(=O)NNC1c1ccc(Cl)cc1)c1ccc(F)cc1 (stereo not given)	70*	-7	-14	7	-7	0	30*
SMILES	RecA intein inh	BJeLR viability	PrP 5UTR inh	Mtb hypoxia inh	PrPC surface inh	SARS 3CLpro inh	GFP chromo cs
Cc1cccc(Cn2cc(C=O)c3ccccc32)c1	5	-4	19	3	7	-1	/
Cc1ccc(S(=O)(=O)N(C(=O)c2ccncc2)c2ccc(OC(=O)c3ccncc3)c3ccccc23)cc1	47*	-4	-31	3	-3	6	0.75*
Cc1nc2ccccc2c2oc(C(=O)N3CCC(N4CCCCC4)CC3)cc12	/	/	-15	7	/	2	/
CCOc1ccccc1Nc1nnc(C)c(=O)[nH]1	1	8	1	5	-2	-1	/
O=C(O)c1cc(Nc2cc(Cl)c3nonc3c2[N+](=O)[O-])ccc1O	97*	-2	-29	17	-20	10	1.9*
CC(C)CC(NC(=O)c1nc[nH]c1C(=O)NC1CCN(C(=O)OC(C)(C)C)CC1)C(=O)OC(C)(C)C (stereo not given)	/	/	/	-8	/	/	/
O=C(CCl)Nc1cccc(Oc2ccccc2)c1	65*	0	-17	13	-3	6	35*
CC(=O)n1cc(C2C=C(C(=O)O)OC(OCCCCO)C2)c2ccccc21 (stereo not given)	/	/	/	4	/	/	/
COc1cc2c(c(OC)c1OC)-c1ccc(OC)c(=O)cc1C(N)CC2 (stereo not given)	/	/	42	/	-6	/	/
COc1ccc(S(=O)(=O)Nc2cc(SCC(=O)O)c(O)c3ccccc23)cc1	96*	6	-50	15	2	10	0.65*
O=S(=O)(Nc1cc(Sc2cccc3cccnc23)c(O)c2ccccc12)c1ccc(F)cc1	12	14	/	/	15	5	/
COc1ccc(CS(=O)(=O)/C(Cl)=C(/Cl)C(=O)Nc2ccc(OC)nc2)cc1	78*	-29	48	/	/	-1	9.7*
c1ccc2c(c1)nnn1c3ccccc3nc21	-24	16	/	/	/	-2	/
Cc1cc(-c2[nH]nc3c2C(c2ccsc2)C(C#N)=C(N)O3)c(C)s1 (stereo not given)	86*	-8	-5	/	3	4	6.6*
CCCC1C(C#N)=C(N)Oc2n[nH]c(C(C)(C)C)c21 (stereo not given)	74*	-6	10	/	-4	6	1.7*
O=C(Nc1ccc(Cl)c(Cl)c1)c1ccc(Cn2cc(Cl)cn2)cc1	8	-4	-47	18	6	4	/
O=[N+]([O-])c1cc(Br)c(Nc2ccccc2)c([N+](=O)[O-])c1	64*	60*	-14	23	-40	-2	20*
CC(=NOC(=O)c1ccccc1)c1oc(C)nc1C	/	/	/	-8	/	/	/
COc1ccc(C(CC(=O)c2ccc(C)cc2)C(C#N)C#N)cc1OC (stereo not given)	54*	-2	-5	9	-3	-4	30*
CCCc1[nH]nc2c1C(c1ccc(OC)cc1OC)C(C#N)=C(N)O2 (stereo not given)	79*	-7	-11	8	-5	5	17*
Nc1ccn([C@@H]2O[C@H](CO)[C@@H](O)[C@@H]2O)c(=O)n1	0	9	32	/	-1	-4	/
CCOC(=O)CS(=O)(=O)c1nc(-c2ccccc2)cc(C(F)(F)F)n1	72*	27	1	/	12	3	5.9*
COc1ccc(C=NNC(=O)CN2CCSCC2)cc1C	/	/	/	3	/	/	/
O=C(c1ccc2ncsc2c1)N1CCCCC1	2	-2	-46	2	1	-5	/
COc1ccc(-c2cc(=O)n(-c3ccc([N+](=O)[O-])cc3)[nH]2)cc1	90*	-9	-7	4	-1	1	5.4*
